HT1080-NT tox = qHTS for induction of synthetic lethality in tumor cells producing 2HG: qHTS for the HT-1080-NT fibrosarcoma cell line. AID 686970, 2013. 360,000 compounds, 1.6% hits. Potency, µM (titrated, usually from 46.1 µM), for inactives: at the top dose activity, negative = less viability, actives largely listed as cytotoxic. HT-1080-NT fibrosarcoma viability, CellTiter-Glo ATP luminescence, 48 h;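 also: NT is the 2HG producing partner of a matched IDH1 knockdown line; potency is read from the fitted curve at half-maximal effect; 0% = DMSO-treated cells and -100% = media-only wells without cells; nearly all actives have a fitted effect of over 55% in size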
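Luminescent CellTiter-Glo readout after 48 hours of compound exposure at 37 degrees C defined viability of HT-1080-NT cells. Activity was normalized to DMSO wells and cell-free media wells; concentration-response curves were fitted and assigned curve classes.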
DT40 TDP1 no CPT = qHTS for Inhibitors of human tyrosyl-DNA phosphodiesterase 1 (TDP1): qHTS in cells in absence of CPT; 420,000 compounds, 15% hits; AID 686978, 2013; Potency, µM (series often up to 46.2 µM), for the others: top-dose activity change, negative = growth inhibition, actives largely listed as inhibitors; DT40 Tdp1-/- hTDP1 cells, no CPT, ATP luminescence, 48 h; also: potency is read from the fitted curve at half-maximal effect; nearly all actives have a fitted effect of over 55% in size
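Readout: luminescence from CellTiter-Glo after 30 min in the dark at RT. Cells: DT40 Tdp1-/- with stable hTDP1, 400/well. Exposure: compounds alone, ≥48 hr, 37 °C.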
TDP1 cell CPT = qHTS for Inhibitors of human tyrosyl-DNA phosphodiesterase 1 (TDP1): qHTS in cells in presence of CPT. chicken DT40 Tdp1-/-;hTDP1 cells + 20 nM CPT, ATP luminescence, 48 h. Potency, µM (top dose mostly 46.2 µM), for the others: top-dose activity change, negative = growth inhibition, actives largely listed as inhibitors. 420,000 compounds, 12% hits. AID 686979, 2013; also: potency is read from the fitted curve at half-maximal effect; nearly all actives have a fitted effect of over 55% in size
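Cell growth measured by CellTiter-Glo luminescence after a minimum 48 h, 37 C compound exposure with 20 nM CPT in Tdp1-knockout DT40 cells stably expressing hTDP1, seeded 400/well; qHTS titration format.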
ALOX12 inh = Primary qHTS assay for inhibitors of human arachidonate 12S-lipoxygenase (ALOX12): Round 2. purified 12hLO, xylenol orange hydroperoxide absorbance. Potency, µM (top dose mostly 108 µM), for the others: at the highest dose activity change, negative = inhibition, most hits filed as inhibitors. 580,000 compounds, 1.1% hits; also: potency is read from the fitted curve at half-maximal effect
Target sequence (P18054 whole entry, looked up): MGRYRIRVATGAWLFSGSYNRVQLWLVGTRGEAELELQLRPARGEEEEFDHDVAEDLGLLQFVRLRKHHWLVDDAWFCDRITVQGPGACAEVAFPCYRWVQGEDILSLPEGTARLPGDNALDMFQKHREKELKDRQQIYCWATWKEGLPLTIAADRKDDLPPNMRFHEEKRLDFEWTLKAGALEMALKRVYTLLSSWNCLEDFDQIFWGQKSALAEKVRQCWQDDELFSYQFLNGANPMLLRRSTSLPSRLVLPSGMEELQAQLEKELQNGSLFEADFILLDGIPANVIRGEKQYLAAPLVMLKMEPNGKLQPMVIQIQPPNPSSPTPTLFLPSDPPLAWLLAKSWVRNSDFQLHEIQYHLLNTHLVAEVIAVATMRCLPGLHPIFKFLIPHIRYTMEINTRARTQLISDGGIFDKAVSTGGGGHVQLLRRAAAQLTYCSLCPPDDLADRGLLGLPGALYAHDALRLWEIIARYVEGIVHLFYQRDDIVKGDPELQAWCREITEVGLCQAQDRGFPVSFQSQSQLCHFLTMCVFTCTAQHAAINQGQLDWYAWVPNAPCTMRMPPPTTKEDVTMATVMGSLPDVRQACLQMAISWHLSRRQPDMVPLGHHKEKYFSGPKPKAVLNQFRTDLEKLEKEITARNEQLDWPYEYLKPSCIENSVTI
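Purified human 12hLO at 150 nM in 25 mM Hepes, 0.01% Triton X-100, pH 7.0, preincubated 15 min at room temperature with compound. Reaction started with 40 uM arachidonic acid, 30 min at room temperature. Hydroperoxide measured by Fe-xylenol orange, 573/405 nm absorbance ratio.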
IL1B secr inh = qHTS for Inhibitors of Inflammasome Signaling: IL-1-beta AlphaLISA Primary Screen. THP-1 LPS/ATP IL-1B secretion, AlphaLISA, 16 h; stronger effect = lower value. activity change, % at 57.5 µM. 360,000 compounds, 4.7% hits; in the data active = activity change below about -50%; inconclusive = mostly about -30% to -49%
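THP-1 cells pretreated 1 hr with compounds (up to 57.5 uM final), then stimulated with LPS (250 ng/mL final) plus ATP (1.25 mM final); secreted IL-1B measured by AlphaLISA after 16 hr, decreased signal indicating inhibition.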
HT1080 IDH1KD tx = qHTS for induction of synthetic lethality in tumor cells producing 2HG: qHTS for the HT-1080-IDH1KD cell line; HT-1080 IDH1 knockdown viability, ATP luminescence, 48 h; 360,000 compounds, 2% hits; AID 686971, 2013; Potency, µM (doses to about 46.1 µM), for the others: top-dose activity, negative = toxicity, usual class: cytotoxic;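 also: potency is read from the fitted curve at half-maximal effect; 0% = DMSO wells and -100% = cell-free medium wells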
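After a 2 h attachment period, IDH1KD HT-1080 cells took pin-transferred compound for 48 h at 37 °C; ATP-based luminescence after 10 min room-temperature reagent incubation reported viability.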
Numbers without * were called inactive; i = inactive; ? = inconclusive; / = no result shown; [ ] = remark or other dose. This is one part of a sample in which hits are shown more often than they occur. Unless noted, calls follow the shape of the dose curve; as a rule, active = well fitted curve in the direction sought with a large enough effect; inconclusive = small, poorly fitted or top-dose-only effect, or another doubt; inactive = no such curve, though single readings can be large; an effect the other way counts as inactive or inconclusive. Unless noted, % is scaled to controls: 0 for no effect and ±100 for the full control effect.

SMILES	HT1080-NT tox	DT40 TDP1 no CPT	TDP1 cell CPT	ALOX12 inh	IL1B secr inh	HT1080 IDH1KD tx
CCC(=O)NC[C@H]1Cn2c(-c3ccc4c(c3)OCO4)cnc2CO1	/	/	/	-2%[176 µM]	/	/
N/C(Cn1cncn1)=N\NC(=O)c1ccc(Cl)cc1Cl	9%	-17%	-5%	42%	-6	15%
Nc1[nH]n2c(=O)c3c(nc2c1N=Nc1ccccc1)CCCC3	-13%	18µM*	?	0%	-26	-23%
N#Cc1nc(COc2ccc(-c3ccccc3)cc2)oc1NCCN1CCOCC1	/	/	/	4%	/	/
CCOC(=O)Cn1nnnc1CN(Cc1ccc(OC)cc1)Cc1cc2cc(CC)ccc2[nH]c1=O	-29%	?	15µM*	?	-89*	-5%[9.24 µM]
Nc1ncnc2c1ncn2[C@@H]1O[C@H](COP(=O)(O)OP(=O)(O)CP(=O)(O)O)[C@@H](O)[C@H]1O	/	-8%	3%	16µM*	/	/
Cc1c(NC(=O)CC2CCCCC2)cccc1-c1nc2cccnc2s1	/	/	/	0%	/	/
CC(NC(=O)CCc1c[nH]c2ccccc12)c1cccc2ccccc12 (stereo unspecified)	/	/	/	1%	/	/
C=C(C)C1CC=C(C)/C(=N/NC(N)=S)C1 (stereo unspecified)	/	/	/	-31%	/	/
COC(=O)c1ccc(CSC2=NC[C@@H]3[C@@H]4C(=O)N(C)C(=O)[C@@H]4[C@](Cc4ccccc4)(C(=O)OC)N23)cc1	-11%	?	16µM*	-58%	-7	-2%
CCOC(=O)C1=C(C)N(CC(C)C)C(=O)NC1c1ccccc1OC(F)F (stereo unspecified)	/	/	/	-9%	/	/
CCOC(=O)Cc1nnc2c(Nc3ccc(Cl)cc3)nc3nonc3n12	?	?	?	?	25	9.2µM*
O=C(CC(CC(=O)c1ccccc1)c1ccccc1)c1ccccc1	-2%	?	?	-13%	-9	19%
CCN(CC)c1ccc(S(=O)(=O)N2CCOCC2)cc1NC(=O)CN1CCN(Cc2ccccc2)CC1	-7%	15µM*	16µM*	-9%	0	-1%
Cn1cc(C2c3nccn3CCCN2C(=O)c2ccccc2F)cn1 (stereo unspecified)	/	/	/	22%	/	/
Cc1cc(C)n(-c2nc3ccccc3nc2Nc2ccc(F)cc2F)n1	/	/	/	21%	/	/
O=C1CSC(c2cn(-c3ccccc3)nc2-c2cc3ccccc3o2)N1Cc1ccccc1 (stereo unspecified)	0%	?	?	0%	6	-10%
CN=c1scc(-c2ccccc2F)n1/N=C/c1ccc[nH]1	?	?	-11%	-22%	?	?
C=Cc1ccc(CSc2nc(-c3ccc(C)cc3)nc3c2Cc2c(CO)cnc(C)c2O3)cc1	/	16µM*	15µM*	?	/	/
CCCCN1CC(C(=O)Nc2ccc(C(=O)Nc3ccc(C)c(Cl)c3)cc2)CC1=O (stereo unspecified)	/	/	/	23%	/	/
S=C(NCCc1ccccc1)N/N=C/c1cccc(Cl)c1Cl	8%	6%	-4%	50µM*	0	24%
COc1ccc2[nH]c(-c3ccc(C)cc3)cc(=O)c2c1	?	16µM*	13µM*	/	38	23µM*
C=CCSc1nc2sc3c(c2c(=O)n1CC)CCc1ccccc1-3	15%	?	10µM*	7.1µM*	-17	13%
COc1ccc(CC(=O)N2CCN(c3nc(-c4ccc(Cl)cc4)no3)CC2)cc1OC	/	/	/	26%	/	/
Cc1cc(C(=O)N/N=C\c2cc(C(C)(C)C)ccc2O)n[nH]1	?	3.3µM*	21µM*	/	198	?
SMILES	HT1080-NT tox	DT40 TDP1 no CPT	TDP1 cell CPT	ALOX12 inh	IL1B secr inh	HT1080 IDH1KD tx
COc1cccc(/C=N\NC(=O)c2ccc(Cn3cc(Br)c([N+](=O)[O-])n3)o2)c1O	?	3.3µM*	?	-16%	167	?
O=C(Nc1ccc2c(c1)nc1n2CCN(Cc2ccccc2)C1)c1cccs1	0%	18µM*	?	0%	-94*	1%
COc1cccc(-c2nccn2C2COC3(CCCC3)C2)c1OC (stereo unspecified)	/	/	/	61%	/	/
COc1cc(-c2nc3cc(NC(=O)c4ccccc4)ccc3o2)cc(OC)c1OC	/	/	/	-5%	/	/
Cc1ccc(NC(=O)Cn2nc3n(c2=O)CCCCC3)c(C)c1	/	/	/	42%	/	/
CCN(CC)C(=O)c1cc2sc3ccccc3c2s1	-9%	?	?	16µM*	-12	-5%
Cc1nc(SCC(C)C)c2c(=O)n(C)c(=O)n(CC(C)C)c2n1	/	/	/	-7%	/	/
Cc1ccc(C)c2c1cc(C)c1nnc(SCC(=O)N3CCCc4ccccc43)n12	0%	15µM*	?	16%	-1	-5%
c1ccc(-c2nc(-c3cccs3)[nH]c2-c2ccccc2)cc1	2%	?	?	1%	-3	-29%
CCOC(=O)Cc1csc(SCC(=O)Nc2cccc(Cl)c2)n1	12%	15µM*	?	14%	-7	3%[9.24 µM]
OC(c1cc(-c2cccc(Cl)c2)nc2ccccc12)C1CCCCN1 (stereo unspecified)	4.1µM*	2.6µM*	16µM*	35µM*	-101*	2.9µM*
Cc1cccc(-n2c(CNC(=O)c3cccc(F)c3)nnc2SCC(=O)Nc2ccccc2F)c1	/	?	-19%	-8%	/	/
COc1cc(OC)c2c(-c3cccc(-c4sccc4C(C)=O)c3)cc(=O)oc2c1	4.1µM*	4.1µM*	3.7µM*	1%	27	3.7µM*
CC(C)(C)OC(=O)N1CCC(c2c(C(=O)NCc3ccccc3)cnn2-c2ccc(F)cc2)CC1	/	18µM*	23µM*	-11%	/	/

Screens as filed in PubChem.
